Results taken from PubChem BioAssay (EPA / NIEHS).
The source made the active and inactive calls. Rule for the calls: active = hit-call score of the fitted dose curve at least 0.9, where 1 is the maximum; inactive = score below 0.9.

Columns and labels:
[1] = read-out: Vascular cell adhesion molecule 1 (VCAM1), VCAM1 (gene 7412); assay: BSK_CASM3C_VCAM1: BioMAP Diversity Plus: CASM3C Assay for Vascular cell adhesion molecule 1 (VCAM1) Biomarker Activity (AID 2283055); conditions: primary human coronary artery smooth muscle cells; actives raise or lower the signal;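 note: VCAM-1 protein level quantified by ELISA on the cells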
[2] = read-out: Collagen III, COL3A1 (gene 1281); assay: BSK_hDFCGF_CollagenIII: BioMAP Diversity Plus: hDFCGF Assay for Collagen III Biomarker Activity (AID 2283056); conditions: primary human foreskin fibroblasts; actives raise or lower the signal
Procedure, shortened: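 Response relative to DMSO, fitted in both directions, reflects ELISA-measured collagen III in human primary skin fibroblasts 24 h after compound addition.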

[3] = read-out: Epidermal growth factor receptor (EGFR), EGFR (gene 1956); assay: BSK_hDFCGF_EGFR: BioMAP Diversity Plus: hDFCGF Assay for Epidermal growth factor receptor (EGFR) Biomarker Activity (AID 2283057); conditions: primary human foreskin fibroblasts; actives raise or lower the signal
Procedure, shortened: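 EGFR levels by ELISA in human dermal fibroblast cultures, 24 h post-treatment, fitted bidirectionally versus DMSO. Parallel wells stained with sulforhodamine B to detect overt cytotoxicity.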

[4] = read-out: Interleukin-8 (IL8), CXCL8 (gene 3576); assay: BSK_hDFCGF_IL8: BioMAP Diversity Plus: hDFCGF Assay for Interleukin-8 (IL8) Biomarker Activity (AID 2283058); conditions: primary human foreskin fibroblasts; actives raise or lower the signal
Procedure, shortened: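 Fibroblast monolayers (human foreskin, hDFCGF) received test chemical for 24 h before ELISA detection of IL-8; either increases or decreases relative to DMSO count as activity.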

[5] = BSK_hDFCGF_Proliferation: Cell Proliferation Assessment in the BioMAP Diversity Plus: hDFCGF Assay (AID 2283059); conditions: primary human foreskin fibroblasts;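 note: curves fitted for both rise and fall of signal versus DMSO baseline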
Procedure, shortened: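 Total protein read at 560 nm after 0.1% SRB staining of TCA-fixed human skin fibroblasts, […]. Activity is fitted in both directions relative to DMSO as baseline.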

[6] = read-out: Macrophage colony-stimulating factor (MCSF), CSF1 (gene 1435); assay: BSK_hDFCGF_MCSF: BioMAP Diversity Plus: hDFCGF Assay for Macrophage colony-stimulating factor (MCSF) Biomarker Activity (AID 2283060); conditions: primary human foreskin fibroblasts; actives raise or lower the signal
Procedure, shortened: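 fibroblasts (human foreskin, primary), 24 h post-dose; M-CSF by ELISA; bidirectional fit, DMSO = baseline.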

[7] = read-out: TIMP metallopeptidase inhibitor 1 (TIMP1), TIMP1 (gene 7076); assay: BSK_hDFCGF_TIMP1: BioMAP Diversity Plus: hDFCGF Assay for TIMP metallopeptidase inhibitor 1 (TIMP1) Biomarker Activity (AID 2283062); conditions: primary human foreskin fibroblasts; actives raise or lower the signal
Procedure, shortened: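 Bidirectional curve fitting against DMSO baseline yielded this endpoint, based on ELISA detection of TIMP-1 in primary human foreskin fibroblasts exposed to compound for 24 h.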

[8] = read-out: Monokine induced gamma interferon (MIG), CXCL9 (gene 4283); assay: BSK_hDFCGF_MIG: BioMAP Diversity Plus: hDFCGF Assay for Monokine induced gamma interferon (MIG) Biomarker Activity (AID 2283063); conditions: primary human foreskin fibroblasts; actives raise or lower the signal
Procedure, shortened: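 Endpoint derived by bidirectional fitting relative to DMSO; MIG quantified via ELISA in primary human foreskin fibroblasts harvested 24 h after dosing.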

[9] = read-out: Matrix Metallopeptidase 1 (MMP1), MMP1 (gene 4312); assay: BSK_hDFCGF_MMP1: BioMAP Diversity Plus: hDFCGF Assay for Matrix Metallopeptidase 1 (MMP1) Biomarker Activity (AID 2283064); conditions: primary human foreskin fibroblasts; actives raise or lower the signal
Procedure, shortened: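 MMP1 levels quantified by ELISA 24 h after dosing human dermal fibroblast cultures, with parallel SRB total-protein staining for overt cytotoxicity. Data fitted in both directions against DMSO baseline.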

[10] = BSK_hDFCGF_SRB: Viability Assessment in the BioMAP Diversity Plus: hDFCGF Assay (AID 2283061); conditions: primary human foreskin fibroblasts;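 note: cells exposed to compound for 24 h before the read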
Procedure, shortened: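 SRB-based viability read on primary human skin fibroblasts at 24 h: TCA fixation, 0.1% dye, 560 nm. Gain or loss of signal is fitted against the DMSO negative control.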

Measured: AC50

CCOCCO
not listed: [10]
inactive: all other assays above

CC[C@H](C)C(=O)O[C@H]1C[C@@H](C)C=C2C=C[C@H](C)[C@H](CC[C@@H]3C[C@@H](O)CC(=O)O3)[C@H]21
inactive: [1]
active: [2] 29.8 µM | [4] 33.8 µM | [5] 13.5 µM | [6] 27.6 µM | [10] 32.2 µM | [7] 29.9 µM | [8] 36.3 µM | [9] 36.6 µM

Cn1c(=O)c2c(ncn2C)n(C)c1=O
not listed: [3] | [10]
inactive: all other assays above

O=C1OC(=O)C2C3C=CC(C3)C12 (configuration not stated)
not listed: [8] | [10]
inactive: all other assays above

CC(C)=CCCC(C)=CC=O
active: [5] 28.1 µM
not listed: [8] | [10]
inactive: all other assays above

CNCc1ccc(NC(=O)c2c[nH]c3c2C(=O)CCC3)cc1
not listed: [8] | [10]
inactive: all other assays above

C1=CCCC=CCCC=CCC1
not listed: [8] | [10]
inactive: all other assays above

CC(C)CCO
active: [5] 17.2 µM
not listed: [10]
inactive: all other assays above
